{"source": "ChEMBL document CHEMBL3988442", "about": "“University of Dundee, Small-Polar-MMV Screening Library” (2021)", "note": "Out of some 48,000 compounds screened, about 13,000 (27%) showed an effect of 50% or more. The list shows a part of the results.", "data": [{"test_system": "Wolbachia pipientis", "assay": "Anti-Wolbachia Cell-Based Screen", "type": "functional", "set-up": "scale not given: in the data most compounds retested in dose-response had high values", "settings": "5 µM", "units": {"Percent Effect": "%"}, "values": [{"smiles": "CCN1C[C@H]2CCN(C(=O)NC3CCCC3)CC[C@H]2S1(=O)=O", "Percent Effect": 7.84}, {"smiles": "CCn1cc(S(=O)(=O)N2CCCCCC2c2cc(C)on2)cn1", "note": "(stereo unspecified)", "Percent Effect": 92.08}, {"smiles": "CCCn1cc(CN2CCC(c3[nH]ncc3S(C)(=O)=O)C2)cn1", "note": "(stereo unspecified)", "Percent Effect": 113}, {"smiles": "CC(C)c1cc2c(O)nc(CSCC(=O)NCc3ccccn3)nc2s1", "Percent Effect": -13.17}, {"smiles": "CN(C)C(=O)COCC1CN(S(C)(=O)=O)Cc2ncn(C)c21.O=C(O)C(F)(F)F", "note": "(stereo unspecified)", "Percent Effect": 94.11}, {"smiles": "O=C(C1CC=CC1)N1CCC2(CCN(Cc3cccc(F)c3)CC2)C1", "Percent Effect": 0.9808}, {"smiles": "Cc1ccc(OCC(C)NS(=O)(=O)N(C)C)cc1", "note": "(stereo unspecified)", "Percent Effect": -6.618}, {"smiles": "CC1C(=O)Nc2cccnc2N1S(=O)(=O)c1cc(F)cc(F)c1", "note": "(stereo unspecified)", "Percent Effect": -12.84}, {"smiles": "CC(NC(=O)NCCCOC1CCCCC1)c1nncn1C", "note": "(stereo unspecified)", "Percent Effect": 12.39}, {"smiles": "CC(C)Oc1nnc(SCC(=O)NCC(=O)N2CCCC2)s1", "Percent Effect": 11.98}, {"smiles": "Cn1ccc(CN2CCC(OCc3ccccc3)CC2)cc1=O", "Percent Effect": 85.88}, {"smiles": "CN1CCCN(S(=O)(=O)c2cn(C)cn2)c2cc(F)ccc21", "Percent Effect": -12.29}, {"smiles": "O=C(Nc1c(N2CCCC2)cccc1N1CCCC1)c1cnsn1", "Percent Effect": -3.532}, {"smiles": "CN(C)C(=O)c1cccc(NC(=O)Cc2cc(F)ccc2F)n1", "Percent Effect": -6.771}, {"smiles": "CC1CCN(CCNC(=O)c2ccccc2N2CCOCC2)CC1", "Percent Effect": -0.8532}, {"smiles": "CCC(Nc1nc(C)nc2c1cnn2C)c1ncnn1CC", "note": "(stereo unspecified)", "Percent Effect": 13.02}, {"smiles": "Cc1cc(N2CCC(N3CCOCC3)C2)n2nc(C)c(C)c2n1", "note": "(stereo unspecified)", "Percent Effect": -1.501}, {"smiles": "Cc1cc(C(=O)N2C[C@H]3CC[C@@H]2CN(C)C3)ccc1Cl", "Percent Effect": -9.049}, {"smiles": "OCCCN1CCCC1c1ccc(Br)cc1", "note": "(stereo unspecified)", "Percent Effect": -3.155}, {"smiles": "COc1ccccc1CC(=O)NCc1ccnc(NC2CC2)c1", "Percent Effect": -7.733}, {"smiles": "Nc1cc2c(nn1)CCN(C(=O)c1csc(-c3ccccc3)n1)C2", "Percent Effect": 1.599}, {"smiles": "CC(C)(C)OC(=O)N1CCN(c2cccnc2)CC1C(=O)O", "note": "(stereo unspecified)", "Percent Effect": 114.7}, {"smiles": "CCn1cc(CN2CCN(C(=O)N3CCOCC3)CC2)cn1", "Percent Effect": 3.548}, {"smiles": "O=C(O)C(F)(F)F.O=C(O)C(F)(F)F.c1ccc(CN2CCC3(CC2)CC(Oc2cccnc2)C3)nc1", "Percent Effect": -13.53}, {"smiles": "Cn1ccnc1C(=O)NC[C@@H]1OC[C@H]2CN(S(C)(=O)=O)CC[C@H]21", "Percent Effect": -19.48}, {"smiles": "CNc1cc(CCNS(=O)(=O)c2ccccc2)nc(-c2ccccn2)n1", "Percent Effect": 105}, {"smiles": "Cc1cc(-c2cnc(NC3CC3)nc2-c2ccoc2)on1", "Percent Effect": 98.24}, {"smiles": "CCN(Cc1ccc(C#N)cc1F)C(=O)C(C)(C)C", "Percent Effect": 4.691}, {"smiles": "CN1CCN(Cc2ccccc2Oc2ccc(C(N)=O)cn2)CC1", "Percent Effect": -9.578}, {"smiles": "CC1CCN(C(=O)c2cn(-c3cc(N4CCSCC4)ncn3)cn2)CC1", "Percent Effect": 12.42}, {"smiles": "Cc1ccc(CCN2C(=O)CC[C@H]3CN(Cc4cnn(C)c4)CC[C@H]32)o1", "Percent Effect": 42.08}, {"smiles": "CN(C)c1ccc(C(=O)N2CCCC2c2cnn(C)c2)cn1", "note": "(stereo unspecified)", "Percent Effect": 96.67}, {"smiles": "O=C(O)C1(Cc2ccccc2Cl)CCN(c2ncccc2F)CC1", "Percent Effect": -2.228}, {"smiles": "Cn1cccc1C(=O)N1C[C@@H]2COC[C@]2(CNS(C)(=O)=O)C1", "Percent Effect": -3.959}, {"smiles": "O=C(CCC1CCCCC1)NCc1nnc2ccccn12", "Percent Effect": -0.7171}, {"smiles": "NC(=O)C1(c2cnccn2)CCCN1Cc1cccc(Cl)c1", "note": "(stereo unspecified)", "Percent Effect": 110.7}]}]}
